In PubChem BioAssay:
Activity calls are given as the source filed them.

Experiments:
[1] = test system: PRMT1 (protein arginine N-methyltransferase 1); test: small molecules binding arginine methyltransferase PRMT1 – biochemical, small-molecule microarray, 635 nm fluorescence, primary screen (AID 1088); conditions: higher = more signal;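 also: binding of Prmt1 protein to compounds spotted on small-molecule microarray slides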
[2] = growth effects on S. cerevisiae YJM789 – YJM789 clinical isolate, OD600, 24 h, basal, primary screen (AID 1089); conditions: higher = more signal, called active from +8 up or from −8 down;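 also: growth of clinical yeast isolate S. cerevisiae YJM 789 seeded 1000 cells per well; test concentration not given here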
[3] = S. pombe growth modifiers, basal conditions – strain 972, OD600, 24 h, no modulator, primary screen (AID 1090);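 also: basal condition with compound alone and no growth modifier present; test concentration not given here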; conditions: S. pombe 972 growth, higher = more signal, called active from +8 up or from −8 down
[4] = budding yeast growth modifiers under rapamycin – strain BY4716, OD600, 96 h, primary screen (AID 1091); also: test concentration not given here; conditions: S. cerevisiae BY4716 + rapamycin, higher = more signal, called active from +8 up or from −8 down
[5] = target: Torsin-1A-interacting protein 2 (Homo sapiens) (UniProt Q8NFQ8); test: small molecules binding lysate-expressed LULL1 – cell lysate, human LULL1 lysate, 635/667 nm fluorescence, primary screen (AID 1092); conditions: small-molecule microarray, hLULL1 lysate binding, 635 nm fluorescence; higher = more signal;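 also: probe is lysate of COS7 cells overexpressing human LULL1; score merges per-feature 667 nm fluorescence with signal-to-noise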
[6] = optical density change of DRC41 E. coli – strain DRC41, OD650, 24 h, E. coli filamentation project, primary screen (AID 1093);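 also: MC1000 strain lacking acrAB efflux and sulA so SOS filamentation is blocked; test concentration not given here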; conditions: E. coli DRC41 growth, higher = more signal, called active from +8 up or from −8 down
[7] = probe aLefty2 binding to arrayed compounds – biochemical, biotinylated probe, 635/667 nm fluorescence, primary screen (AID 1094); conditions: small-molecule microarray, higher = more signal;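 also: score merges spot fluorescence near 667 nm with spot signal-to-noise ratio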
[8] = test system: Noggin (protein binding on small-molecule microarray); test: small molecules binding Noggin protein – biochemical, 635/667 nm fluorescence, primary screen (AID 1095); conditions: 635 nm fluorescence, higher = more signal;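 also: score merges 667 nm feature fluorescence with signal to noise over triplicate slides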
[9] = target: Neurogenic locus notch homolog protein 3 (Homo sapiens) (UniProt Q9UM47); test: small molecules binding NOTCH3 protein – biochemical, 635/667 nm fluorescence, primary screen (AID 1096); conditions: small-molecule microarray, 635 nm fluorescence, higher = more signal
[10] = probe aEGFR binding to arrayed compounds – biochemical, biotinylated probe, 635/667 nm fluorescence, primary screen (AID 1097); conditions: small-molecule microarray, higher = more signal;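 also: probe is a biotinylated anti-EGFR antibody binding compounds printed on slides; score combines fluorescence near 667 nm and signal to noise of each spot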
[11] = test system: Plasmodium falciparum Sir2 (PF13_0152, Sir2A); test: Plasmodium falciparum Sir2A binding compounds – biochemical, small-molecule microarray, 635 nm fluorescence, primary screen (AID 1098); conditions: fluorescence 635 nm, higher = more signal;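 also: score merges spot fluorescence intensity with its signal-to-noise ratio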
[12] = probe aDKK1 binding to arrayed compounds – biochemical, biotinylated probe, 635/667 nm fluorescence, primary screen (AID 1099); conditions: small-molecule microarray, higher = more signal;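 also: score merges 667nm spot fluorescence with signal to noise across triplicate slides; reference of the scale not given here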
[13] = probe aCHRDL2 binding to arrayed compounds – biochemical, biotinylated probe, 635/667 nm fluorescence, primary screen (AID 1100); conditions: small-molecule microarray, higher = more signal
[14] = change in splice reporter luminescence, either direction, cell-based, HEK293, spliceosome inhibition project, primary screen (AID 1101); conditions: HEK293 splicing luciferase reporter, 24 h, higher = more signal, called active from +8 up or from −8 down;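 also: HEK293 cells carrying a splicing-competent luciferase reporter gene; test concentration not given here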
[15] = target: Fibroblast growth factor 10 (Homo sapiens) (UniProt O15520); test: compounds binding fibroblast growth factor 10 – biochemical, small-molecule microarray, 635 nm fluorescence, primary screen (AID 1102); conditions: FGF10 binding, fluorescence 635 nm, higher = more signal
[16] = test system: glycogen synthase kinase-3 (GSK3A per assay name; protocol says GSK3B); test: compounds binding glycogen synthase kinase-3 – biochemical, small-molecule microarray, 635 nm fluorescence, GSK3A, primary screen (AID 1103); conditions: fluorescence 635 nm, higher = more signal; also: the record names both GSK3A and GSK3B
[17] = target: Epidermal growth factor receptor (Homo sapiens) (UniProt P00533); test: compounds binding epidermal growth factor receptor – biochemical, small-molecule microarray, 635 nm fluorescence, primary screen (AID 1104); conditions: EGFR binding, higher = more signal;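 also: score merges 667 nm emission intensity with spot signal to noise over triplicate slides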
[18] = target: Follistatin-related protein 3 (Homo sapiens) (UniProt O95633); test: compounds binding follistatin-related protein 3 – biochemical, small-molecule microarray, 635 nm fluorescence, primary screen (AID 1105); conditions: FSTL3 binding, higher = more signal;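 also: score merges emission near 667 nm and signal to noise per printed spot across three slides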
[19] = target: Dickkopf-related protein 1 (Homo sapiens) (UniProt O94907); test: small molecules binding DKK1 protein – biochemical, small-molecule microarray, 635 nm fluorescence scan, primary screen (AID 1106); conditions: higher = more signal;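 also: score merges emission near 667 nm with signal to noise over three replicate slides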
[20] = test system: Inhibin beta A chain (activin A); test: small molecules binding activin A – biochemical, small-molecule microarray, 635 nm fluorescence scan, primary screen (AID 1107); conditions: INHBA, higher = more signal;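 also: mouse activin A protein probed at 4.33 µg/mL on printed slides; score merges bound-protein fluorescence near 667 nm with spot signal-to-noise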

Sequence of Dickkopf-related protein 1 (Homo sapiens) (O94907 whole entry, looked up): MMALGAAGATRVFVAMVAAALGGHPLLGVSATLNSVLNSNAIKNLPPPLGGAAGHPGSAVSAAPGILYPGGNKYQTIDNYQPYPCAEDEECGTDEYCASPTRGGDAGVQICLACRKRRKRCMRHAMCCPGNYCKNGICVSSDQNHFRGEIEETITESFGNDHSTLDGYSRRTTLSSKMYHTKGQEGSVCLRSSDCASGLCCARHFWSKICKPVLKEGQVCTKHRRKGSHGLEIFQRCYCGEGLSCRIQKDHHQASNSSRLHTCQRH
Sequence of Fibroblast growth factor 10 (Homo sapiens) (O15520 whole entry, looked up): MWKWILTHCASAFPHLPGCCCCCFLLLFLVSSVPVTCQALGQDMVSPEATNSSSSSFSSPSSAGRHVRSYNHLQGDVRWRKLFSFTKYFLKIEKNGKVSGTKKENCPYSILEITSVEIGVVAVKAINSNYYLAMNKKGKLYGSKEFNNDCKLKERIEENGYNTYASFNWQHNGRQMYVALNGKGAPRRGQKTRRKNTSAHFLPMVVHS
Sequence of Epidermal growth factor receptor (Homo sapiens) (P00533 whole entry, looked up): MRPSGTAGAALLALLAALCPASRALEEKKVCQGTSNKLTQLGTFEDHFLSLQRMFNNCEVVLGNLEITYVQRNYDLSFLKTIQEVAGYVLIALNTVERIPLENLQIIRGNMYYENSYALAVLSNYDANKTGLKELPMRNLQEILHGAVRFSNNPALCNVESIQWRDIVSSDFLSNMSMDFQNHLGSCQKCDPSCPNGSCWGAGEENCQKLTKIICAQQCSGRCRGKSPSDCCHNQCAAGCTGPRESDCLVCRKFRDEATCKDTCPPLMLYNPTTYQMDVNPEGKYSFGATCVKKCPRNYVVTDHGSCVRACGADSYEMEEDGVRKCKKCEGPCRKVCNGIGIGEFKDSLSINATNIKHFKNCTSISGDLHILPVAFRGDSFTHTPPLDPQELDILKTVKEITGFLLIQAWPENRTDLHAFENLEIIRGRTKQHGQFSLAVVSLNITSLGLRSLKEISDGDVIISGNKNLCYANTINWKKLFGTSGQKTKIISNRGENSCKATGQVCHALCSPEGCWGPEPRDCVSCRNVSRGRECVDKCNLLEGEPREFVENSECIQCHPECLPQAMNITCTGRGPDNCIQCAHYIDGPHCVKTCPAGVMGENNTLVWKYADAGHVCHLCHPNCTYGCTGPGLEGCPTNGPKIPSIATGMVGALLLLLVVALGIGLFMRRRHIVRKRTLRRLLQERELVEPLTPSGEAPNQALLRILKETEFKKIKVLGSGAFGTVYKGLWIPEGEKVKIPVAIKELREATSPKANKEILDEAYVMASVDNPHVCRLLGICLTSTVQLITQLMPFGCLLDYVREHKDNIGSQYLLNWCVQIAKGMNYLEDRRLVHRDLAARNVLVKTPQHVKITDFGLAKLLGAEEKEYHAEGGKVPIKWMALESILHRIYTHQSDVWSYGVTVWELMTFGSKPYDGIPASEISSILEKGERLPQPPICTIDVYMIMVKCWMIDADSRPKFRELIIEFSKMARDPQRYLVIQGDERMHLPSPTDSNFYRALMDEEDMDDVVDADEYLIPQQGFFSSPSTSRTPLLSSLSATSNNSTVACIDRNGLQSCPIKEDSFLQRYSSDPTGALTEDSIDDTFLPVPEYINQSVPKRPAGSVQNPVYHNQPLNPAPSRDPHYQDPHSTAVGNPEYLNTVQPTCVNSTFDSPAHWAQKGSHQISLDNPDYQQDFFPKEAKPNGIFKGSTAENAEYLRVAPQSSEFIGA
Sequence of Neurogenic locus notch homolog protein 3 (Homo sapiens) (Q9UM47 whole entry, looked up): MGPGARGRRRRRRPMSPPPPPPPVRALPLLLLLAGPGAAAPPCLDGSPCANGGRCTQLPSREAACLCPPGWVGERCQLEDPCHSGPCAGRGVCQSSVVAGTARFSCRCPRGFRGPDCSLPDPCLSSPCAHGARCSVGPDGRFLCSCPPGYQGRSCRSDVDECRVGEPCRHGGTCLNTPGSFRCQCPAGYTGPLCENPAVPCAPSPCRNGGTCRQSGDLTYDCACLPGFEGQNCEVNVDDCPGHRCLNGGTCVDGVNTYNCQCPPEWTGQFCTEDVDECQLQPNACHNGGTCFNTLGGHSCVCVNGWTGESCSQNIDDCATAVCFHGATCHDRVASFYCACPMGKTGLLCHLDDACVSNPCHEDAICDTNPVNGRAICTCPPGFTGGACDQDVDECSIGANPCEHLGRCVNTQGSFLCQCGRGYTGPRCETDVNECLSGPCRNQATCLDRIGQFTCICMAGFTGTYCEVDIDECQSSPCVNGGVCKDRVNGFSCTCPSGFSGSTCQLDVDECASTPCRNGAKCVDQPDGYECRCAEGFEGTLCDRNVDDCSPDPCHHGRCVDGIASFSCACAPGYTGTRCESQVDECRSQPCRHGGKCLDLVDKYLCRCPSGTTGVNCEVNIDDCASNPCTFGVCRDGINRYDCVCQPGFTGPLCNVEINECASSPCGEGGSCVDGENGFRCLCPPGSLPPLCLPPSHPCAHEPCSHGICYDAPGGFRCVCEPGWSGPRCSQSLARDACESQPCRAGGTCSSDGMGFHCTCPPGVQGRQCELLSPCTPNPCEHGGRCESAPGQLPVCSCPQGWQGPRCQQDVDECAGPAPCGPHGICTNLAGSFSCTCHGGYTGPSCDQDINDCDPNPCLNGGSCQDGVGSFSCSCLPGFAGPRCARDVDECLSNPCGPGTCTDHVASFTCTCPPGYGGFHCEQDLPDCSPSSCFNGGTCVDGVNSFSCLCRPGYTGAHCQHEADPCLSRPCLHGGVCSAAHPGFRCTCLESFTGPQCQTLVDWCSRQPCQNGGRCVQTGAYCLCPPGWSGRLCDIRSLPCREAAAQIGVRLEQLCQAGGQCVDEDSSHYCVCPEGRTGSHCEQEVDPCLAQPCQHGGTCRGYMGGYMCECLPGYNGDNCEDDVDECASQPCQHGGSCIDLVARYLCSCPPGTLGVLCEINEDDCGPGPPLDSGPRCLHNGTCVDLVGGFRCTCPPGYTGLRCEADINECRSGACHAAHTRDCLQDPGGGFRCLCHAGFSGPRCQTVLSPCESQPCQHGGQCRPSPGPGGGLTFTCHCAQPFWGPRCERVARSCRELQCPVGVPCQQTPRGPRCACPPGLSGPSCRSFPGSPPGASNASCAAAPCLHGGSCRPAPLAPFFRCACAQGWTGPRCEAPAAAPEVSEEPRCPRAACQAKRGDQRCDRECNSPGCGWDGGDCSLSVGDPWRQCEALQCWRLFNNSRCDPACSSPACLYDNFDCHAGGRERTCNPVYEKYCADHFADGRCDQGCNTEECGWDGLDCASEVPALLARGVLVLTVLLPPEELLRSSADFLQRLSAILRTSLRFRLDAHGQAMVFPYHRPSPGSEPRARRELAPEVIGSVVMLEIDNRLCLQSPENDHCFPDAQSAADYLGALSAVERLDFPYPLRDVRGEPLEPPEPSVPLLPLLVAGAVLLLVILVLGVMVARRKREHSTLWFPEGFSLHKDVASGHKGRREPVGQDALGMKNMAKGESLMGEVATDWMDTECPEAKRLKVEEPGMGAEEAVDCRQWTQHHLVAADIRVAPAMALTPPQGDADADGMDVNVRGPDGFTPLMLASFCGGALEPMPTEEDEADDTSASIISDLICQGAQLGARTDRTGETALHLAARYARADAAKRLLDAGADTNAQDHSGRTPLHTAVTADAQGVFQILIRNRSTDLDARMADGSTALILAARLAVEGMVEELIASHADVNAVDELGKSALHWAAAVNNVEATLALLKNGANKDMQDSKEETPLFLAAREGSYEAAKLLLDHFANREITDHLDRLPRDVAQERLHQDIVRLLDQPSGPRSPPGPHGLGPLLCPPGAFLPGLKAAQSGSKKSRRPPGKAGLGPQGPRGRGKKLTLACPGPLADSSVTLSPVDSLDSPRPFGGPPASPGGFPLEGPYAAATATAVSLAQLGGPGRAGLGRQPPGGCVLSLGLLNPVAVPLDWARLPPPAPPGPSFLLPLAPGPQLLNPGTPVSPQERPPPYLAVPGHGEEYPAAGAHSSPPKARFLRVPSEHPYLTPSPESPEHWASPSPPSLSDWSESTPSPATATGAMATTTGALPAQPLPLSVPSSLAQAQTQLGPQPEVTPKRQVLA
Sequence of Follistatin-related protein 3 (Homo sapiens) (O95633 whole entry, looked up): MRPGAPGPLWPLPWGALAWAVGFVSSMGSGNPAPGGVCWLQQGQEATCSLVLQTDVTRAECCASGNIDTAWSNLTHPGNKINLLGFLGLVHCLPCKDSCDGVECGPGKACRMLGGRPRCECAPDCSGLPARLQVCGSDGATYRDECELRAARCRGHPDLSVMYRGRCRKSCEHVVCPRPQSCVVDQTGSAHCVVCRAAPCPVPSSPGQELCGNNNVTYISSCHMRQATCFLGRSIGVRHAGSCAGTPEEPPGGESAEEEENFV
Sequence of Torsin-1A-interacting protein 2 (Homo sapiens) (Q8NFQ8 whole entry, looked up): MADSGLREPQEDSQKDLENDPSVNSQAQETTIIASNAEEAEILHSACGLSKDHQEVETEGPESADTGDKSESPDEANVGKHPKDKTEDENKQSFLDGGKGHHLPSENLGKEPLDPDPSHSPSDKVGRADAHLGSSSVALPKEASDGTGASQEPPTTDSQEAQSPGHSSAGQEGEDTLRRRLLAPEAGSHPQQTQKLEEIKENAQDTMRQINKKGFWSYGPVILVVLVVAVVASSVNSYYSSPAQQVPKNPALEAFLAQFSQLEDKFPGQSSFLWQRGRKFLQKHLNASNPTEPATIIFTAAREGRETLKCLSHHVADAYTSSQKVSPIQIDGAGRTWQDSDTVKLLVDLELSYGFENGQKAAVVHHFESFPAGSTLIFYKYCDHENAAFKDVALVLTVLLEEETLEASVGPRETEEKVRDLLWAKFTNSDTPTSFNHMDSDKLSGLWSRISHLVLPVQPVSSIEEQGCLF

Row | Structure (SMILES) | composite z-score [1] | z-score [2] | z-score [3] | z-score [4] | composite z-score [5] | z-score [6] | composite z-score [7] | composite z-score [8] | composite z-score [9] | composite z-score [10] | composite z-score [11] | composite z-score [12] | composite z-score [13] | z-score [14] | composite z-score [15] | composite z-score [16] | composite z-score [17] | composite z-score [18] | composite z-score [19] | composite z-score [20]
1 | CCCCC(=O)N(CCN1CCOCC1)[C@@H]1CC(C(=O)NCCO)=C[C@H](Oc2c(I)cc(CO)cc2OC)[C@H]1O | 0.729 | 0.0164 (inactive) | -0.393 (inactive) | 0.0883 (inactive) | 0.322 | 1.3 (inactive) | -0.301 | 0.26 | 0.232 | -0.152 | 0.787 | -0.309 | -0.764 | 0.751 (inactive) | 0.318 | 0.725 | 0.349 | 0.412 | 0.817 | 0.0845
2 | Cc1nc2cc(Br)ccc2c(=O)n1Cc1cccc(O)c1 | 1.57 | 0.104 (inactive) | -1.84 (inactive) | -0.973 (inactive) | 1.16 | 1.22 (inactive) | -0.0607 | 1.33 | -0.108 | -0.0474 | 0.547 | -0.136 | -0.282 | -0.0746 (inactive) | 0.89 | 0.768 | 0.416 | 0.782 | 1.16 | -0.022
3 | CN(C)CCCCCCNC(=O)[C@@H]1C[C@@H]2C(=O)N[C@@H](CCCCN)C(=O)N2[C@@H]1c1ccc(O)cc1 | 1.54 | -0.38 (inactive) | -3.54 (inactive) | -0.958 (inactive) | 4.67 | 1.98 (inactive) | 1.87 | 2.25 | 1.02 | 1.31 | 2.07 | 3 | 1.81 | -2.28 (inactive) | 1.58 | 1.46 | 1.68 | 1.64 | 2.29 | 1.56
4 | CCCC=C(CCC)[C@@H](NS(=O)(=O)c1cccc2cccnc12)c1ccc(-c2ccccc2)cc1 | 1.55 | -0.221 (inactive) | 0.114 (inactive) | 0.638 (inactive) | 3.61 | -0.701 (inactive) | 0.104 | 1.07 | 1.06 | 0.06 | 0.757 | 0.939 | 0.75 | -0.301 (inactive) | 1 | 1.32 | 0.355 | 0.909 | -0.345 | -0.278
5 | COc1ccc([Si](C)(C)[C@H]2[C@H](CC(=O)N3CCC[C@H]3CO)O[C@@]3(C(=O)N(Cc4ccc(N5CCC5=O)cc4)c4ccccc43)[C@@H]2C)cc1 | 1.54 | -0.647 (inactive) | -1.59 (inactive) | -1.31 (inactive) | 2.42 | 0.13 (inactive) | -0.197 | 1.65 | 1.07 | -0.0578 | 1.49 | -0.248 | -0.567 | -0.805 (inactive) | 1.34 | 1.29 | 0.838 | 1.41 | 0.774 | -0.525
6 | COCC1=C2[C@@H](CCc3ccccc3)OB(O)C[C@@H]2[C@@H]2C(=O)N(C)C(=O)[C@@H]2C1 | -0.0522 | -0.31 (inactive) | -1.56 (inactive) | -0.53 (inactive) | 0.332 | -0.817 (inactive) | -0.0141 | 0.0638 | 0.183 | -0.131 | -0.069 | -0.333 | -0.57 | 0.348 (inactive) | 0.711 | -0.0422 | 0.3 | 0.146 | 0.216 | 0.808
7 | [N-]=[N+]=NCc1ccccc1[C@H]1OC(c2ccc(OCCCO)cc2)=N[C@@]1(Cc1ccccc1)C(=O)NCCN1CCOCC1 | 1.53 | -1.07 (inactive) | -0.864 (inactive) | -0.31 (inactive) | 3.34 | 1.12 (inactive) | 0.443 | 0.52 | 1.09 | -0.0329 | 1.23 | -0.378 | 0.75 | -1.06 (inactive) | 1.43 | 1.21 | 0.446 | 1.07 | 0.0815 | 0.768
8 | CC(C)[C@H]1NC(=O)[C@@]23C(=O)N[C@@H](Cc4ccccc4)C2[C@H](C)[C@@]2(C)O[C@H]2C3/C=C/CCC/C=C/CNC(=O)[C@H](Cc2ccccc2)NC1=O (stereo not given in full) | 0.776 | 0.249 (inactive) | -1.4 (inactive) | -0.622 (inactive) | 2.47 | 0.139 (inactive) | -0.232 | 1.22 | 0.419 | -0.161 | 1.39 | -0.339 | -0.32 | 0.286 (inactive) | 0.106 | 0.291 | -0.023 | 0.0435 | 0.147 | 0.943
9 | C=C(/C(=C/C[C@@H](OC(C)=O)c1ccc(CO)o1)c1cc(C(=O)OC)ccc1OC)C(C)C | 0.864 | 1.06 (inactive) | -0.245 (inactive) | -0.0251 (inactive) | 1.86 | -0.0453 (inactive) | -0.0142 | 0.328 | 0.213 | 0.358 | 0.12 | -0.22 | -0.256 | 0.227 (inactive) | 1.02 | 0.469 | -0.132 | 0.347 | 0.251 | 0.995
10 | CCOC(=O)C[C@H]1[C@H](OC(=O)c2ccccc2-c2ccccc2)[C@@H](NC(=O)c2ccc3ccccc3n2)c2cc(OCCCO)ccc2N1C(=O)c1ccccc1 | 1.01 | 1.2 (inactive) | 0.364 (inactive) | 1.61 (inactive) | 1.46 | -0.943 (inactive) | -0.149 | 0.54 | 0.797 | -0.0084 | 0.459 | -0.269 | -0.46 | -0.407 (inactive) | 0.526 | 0.45 | 0.575 | 0.581 | 0.499 | 0.0428
